Screens as filed in PubChem.
D3 antag – D3 dopamine receptor (human) antagonism; AID 652054; max response, negative = inhibition, %; hit rate 2.5% among 360,000; D3R cells, DiscoveRx beta-arrestin luminescence, antagonist mode; active compounds read low; P35462; in the data active = max response below about -50%; inconclusive = no clear call, values can overlap the other calls
Target sequence (P35462 whole entry, looked up): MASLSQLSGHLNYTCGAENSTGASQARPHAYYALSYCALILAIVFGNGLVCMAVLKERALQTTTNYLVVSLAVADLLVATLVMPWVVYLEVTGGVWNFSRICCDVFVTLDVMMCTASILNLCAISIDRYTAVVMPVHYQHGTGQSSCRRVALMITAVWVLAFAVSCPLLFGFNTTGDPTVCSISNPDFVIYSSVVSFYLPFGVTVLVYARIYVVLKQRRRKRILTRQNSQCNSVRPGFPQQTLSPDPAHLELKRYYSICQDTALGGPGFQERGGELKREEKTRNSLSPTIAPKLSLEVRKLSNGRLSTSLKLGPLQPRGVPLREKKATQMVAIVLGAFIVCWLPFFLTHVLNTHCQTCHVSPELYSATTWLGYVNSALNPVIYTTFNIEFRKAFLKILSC
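Cells plated overnight at 1500 cells/well, then exposed to library compounds with dopamine controls for 90 minutes at 37 degrees C. DiscoveRx reagent added for 30–60 minutes at room temperature; luminescence read, quantitative HTS format.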
GLP1R ag – activates the human GLP-1 receptor; P43220; HEK293 GLP-1R CRE-luciferase, luminescence, 4-6 h; cells express a hypersensitive GLP-1R form; hit rate 0.007% among 380,000; Potency, µM (top dose mostly 45.6 µM), usual class: activators
GLP1R inv ag – acts as inverse agonist at human GLP-1 receptor. HEK293 GLP-1R CRE-luciferase, luminescence, 24 h; GLP-1R form is constitutively active. Potency, µM (titrated, usually from 38.3 µM), most hits filed as inhibitors. hit rate 1.6% among 410,000. AID 624417; also: nearly all actives have a fitted effect of over 55% in size
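Cells are plated, allowed 12 hours at 37 deg C, then treated with compounds for 24 hr before luciferase detection reagent is added and luminescence is read after 12 min at room temperature. The HEK293 line carries constitutively active GLP-1R with a cAMP-responsive reporter.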
D3 ag – D3 dopamine receptor (human) agonism; P35462; D3R DiscoveRx beta-arrestin cells, luminescence, 90 min; max activation, %; hit rate 0.58% among 410,000; AID 652048; in the data active = max activation above about 30%
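Cells at 1500/well, incubated overnight, then treated with pinned compounds (dopamine as control) for 90 min at 37 degrees C. DiscoveRx reagent added for 30 - 60 minutes at room temperature; luminescence read.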
Hits are given with their value; [ ] = dose if it differs, or a comment. Shown are actives, neighbours in structure and some others; about 4.3% of the full set was active somewhere. Unless noted, calls follow the shape of the dose curve; as a rule, active = well fitted curve in the direction sought with a large enough effect; inconclusive = small, poorly fitted or top-dose-only effect, or another doubt; inactive = no such curve, though single readings can be large; an effect the other way counts as inactive or inconclusive.

Screening Cn1cnc([N+](=O)[O-])c1S(=O)(=O)c1ccc(Cl)cc1 returned D3 antag -67.7, GLP1R ag inactive, GLP1R inv ag inconclusive and D3 ag inactive.
`COc1cccc(CNS(=O)(=O)c2cc3c4c(c2)CCN4C(=O)CC3)c1` gave D3 antag -72, GLP1R ag inactive, GLP1R inv ag inactive and D3 ag inactive.
C[C@H](CO)N1C[C@H](C)[C@@H](CN(C)C(=O)NC2CCCCC2)Oc2c(NS(=O)(=O)c3ccccc3)cccc2C1=O was read as D3 antag inactive, GLP1R ag inactive, GLP1R inv ag inactive and D3 ag inactive.
Screening O=c1cc(-c2ccccc2)nc(SCc2ccccc2)[nH]1 returned D3 antag -55, GLP1R ag inactive, GLP1R inv ag inactive and D3 ag inactive.
For COc1ccc(Cl)cc1NC(=O)Cn1c(=O)n(Cc2ccco2)c(=O)c2cccnc21 the results were GLP1R inv ag inactive and D3 ag inactive.
For COc1ccccc1N1CCN(CCc2n[nH]c(=S)n2-c2ccccc2)CC1 the results were D3 antag -80, GLP1R ag inactive, GLP1R inv ag inactive and D3 ag inactive.
For Cc1ccc(OCC(=O)OCc2cc(=O)n3nc(C4CCCCC4)sc3n2)cc1C the results were GLP1R inv ag inactive and D3 ag inactive.
CN(C)CCCN1C(=O)c2cccc3cccc(c23)C1=O was read as D3 antag inactive, GLP1R ag inactive, GLP1R inv ag inactive and D3 ag inactive.
For O=C(C1CCN(c2ncnc3c2nc2n3CCCCC2)CC1)N1CCN(c2cccc(Cl)c2)CC1 the results were D3 antag inactive, GLP1R ag inactive, GLP1R inv ag 8.9µM and D3 ag inactive.
COc1ccc2c(C)cc(=O)oc2c1OCC(O)CN1CCOCC1 (stereo not given) was read as D3 antag inactive, GLP1R ag inactive, GLP1R inv ag inactive and D3 ag inactive.
`COc1cc(C#Cc2ccc3cc(C(C)(C)O)oc(=O)c3c2)cc(OC)c1` gave D3 antag inactive, GLP1R ag inactive, GLP1R inv ag inactive and D3 ag 31.
For Cc1ccc2nc(COc3ccccc3NC(=O)C(C)(C)C)cc(=O)n2c1 the results were GLP1R inv ag inactive and D3 ag inactive.
`O=C(N/N=C/c1ccccn1)c1[nH]c2ccc([N+](=O)[O-])cc2c1-c1ccccc1` gave D3 antag -60.0, GLP1R ag inactive, GLP1R inv ag inactive[7.66 µM] and D3 ag inactive.
C/C(=N\NC(=S)NC1CCCCC1)c1ccccc1 was read as D3 antag inactive, GLP1R ag inactive, GLP1R inv ag 5.62µM and D3 ag inactive.
`Fc1cccc(CSc2ccc3nnc(-c4cccnc4)n3n2)c1` gave D3 antag inactive, GLP1R ag inactive, GLP1R inv ag inactive[7.66 µM] and D3 ag inactive.
Screening CCCn1c2ccccc2c2cnn(CC(=O)NCCCN3CCN(c4ccccc4)CC3)c(=O)c21 returned D3 antag -83, GLP1R ag inactive, GLP1R inv ag inconclusive and D3 ag inactive.
For COc1cc(C(=O)N2CCN(CCc3ccccn3)CC2)cc(OC)c1OC the results were GLP1R inv ag inactive and D3 ag inactive.
`Cc1cc(N2CCN(c3ncccn3)CC2)nc2c(C)cccc12` gave D3 antag inactive, GLP1R ag inactive, GLP1R inv ag inactive and D3 ag 36.
For COc1ccc(C2=CC(c3ccc(C)cc3)n3nnnc3N2)cc1 (stereo not given) the results were D3 antag inactive, GLP1R ag inactive, GLP1R inv ag inactive and D3 ag 31.9.
COc1cc(N)c(Cl)cc1C(=O)NC1CCN(Cc2ccccc2)CC1 was read as D3 antag -108, GLP1R ag inactive, GLP1R inv ag inactive and D3 ag inactive.
Screening Cc1ccc(-c2c3c(=O)n(C)c(=O)n(C)c3c3n2-c2ccccc2NC3c2ccc(C)cc2O)cc1 (stereo not given) returned GLP1R inv ag 10µM and D3 ag 47.
COc1ccc(C(=O)NN=C2CCCC2)cc1OC was read as D3 antag inactive, GLP1R ag inactive, GLP1R inv ag inactive and D3 ag inactive.
For O=c1cc(-c2ccc(F)cc2)nc(SCc2nc(-c3cccc(C(F)(F)F)c3)no2)[nH]1 the results were GLP1R inv ag inactive and D3 ag inactive.
Screening COC(=O)CC1Oc2ccc(C)cc2-n2cc(-c3ccc(C)cc3)nc21 (stereo not given) returned GLP1R ag inactive, GLP1R inv ag inactive and D3 ag inactive.
COc1ccc(-c2nnc(SCC(=O)NCc3ccccc3)nc2-c2ccc(OC)c(OC)c2)cc1OC was read as GLP1R inv ag inconclusive and D3 ag inactive.
For CCC(C(=O)NC1CCCC1)N(C(=O)Cn1nnc(-c2ccc(C)o2)n1)c1cccc(OC)c1 (stereo not given) the results were D3 antag inactive, GLP1R ag inactive, GLP1R inv ag inactive and D3 ag 36.
For CCC(C)NCCOc1cc(C)cc(C)c1C (stereo not given) the results were D3 antag -69, GLP1R ag inactive, GLP1R inv ag inconclusive and D3 ag inactive.
For CCn1ccc2cc(S(=O)(=O)N3CCC(C(=O)NCc4ccc(F)cc4)CC3)ccc21 the results were GLP1R inv ag inactive and D3 ag inactive.
Screening CCCCCCCCCCCCCCCC[N+](C)(C)CCN(Cc1ccc(OC)cc1)c1ncccn1 returned D3 antag -55.0, GLP1R ag inactive, GLP1R inv ag inactive and D3 ag inactive.
`COc1cccc(C(=O)N/N=C(/c2ccccc2)c2ccccn2)c1` gave D3 antag inactive, GLP1R ag inactive, GLP1R inv ag 7.9µM and D3 ag inactive.
`COc1cccc(NC(=O)NCCc2ccc(Cl)cc2)c1` gave D3 antag inactive, GLP1R ag inactive, GLP1R inv ag 10µM and D3 ag inactive.
For Nc1nc2ncccc2cc1C(=O)NC1CCCCC1 the results were D3 antag inactive, GLP1R ag inactive, GLP1R inv ag inactive and D3 ag 76.9.
For COC1=C(c2ccccc2)C(=O)c2ccccc2C1=O the results were D3 antag inconclusive, GLP1R ag inactive, GLP1R inv ag inactive and D3 ag inactive.
For COc1ccccc1N1CCN(C(CNC(=O)C(=O)NCCc2ccccc2)c2cccnc2)CC1 (stereo not given) the results were GLP1R inv ag inactive and D3 ag inactive.
O=C(C1CCC(CNS(=O)(=O)c2cccs2)CC1)N1CCN(c2ccc(F)cc2)CC1 (stereo not given) was read as D3 antag inactive, GLP1R ag inactive, GLP1R inv ag inconclusive and D3 ag 45.
Screening COc1ccc(-c2cc3nccc(-c4cc(Cl)c(C)cc4O)n3n2)cc1 returned GLP1R ag inactive, GLP1R inv ag inactive and D3 ag inactive.
`CCC(CC)C1C(C#N)=C(N)SC(N)=C1C#N` gave D3 antag -60.0, GLP1R ag inactive, GLP1R inv ag inactive and D3 ag inactive.
Screening COCCN1C(=O)c2[nH]nc(-c3ccccc3O)c2C1c1ccc(OCc2ccccc2)c(OC)c1 (stereo not given) returned GLP1R inv ag inconclusive and D3 ag inactive.
